Laboratory results from the supplement of paper PMC9694430.

Experiments:
Test in all cases: thermal shift delta Tm vs DMSO control; higher = stronger stabilization (binding)
Settings in all cases: 12.5 µM; protein concentration 2 µM
[1] = system: LOC_OS04G57630-cb004
In short: (§1)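 Rice kinase domain constructs, made in E. coli and purified, were placed in 96-well plates at 2 μM in 19.5 μl of 100 mM potassium phosphate pH 7.5, 150 mM NaCl, 10% glycerol and 5 × SYPRO Orange, with compound in DMSO. A temperature ramp from 25°C to 95°C at 0.05°C/s was used for differential scanning fluorimetry. The melting temperature shift is a triplicate mean compared with DMSO-only protein, derived from Boltzmann fits.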

[2] = system: LOC_OS05G07850-cb002
In short: as §1

[3] = system: LOC_OS05G16824-cb004
In short: as §1

[4] = system: LOC_OS05G28520-cb001
In short: as §1

[5] = system: LOC_OS05G30820-cb001
In short: as §1

[6] = system: LOC_OS05G43570-cb004
In short: as §1

[7] = system: LOC_OS06G16330-cb003
Sequence of LOC_OS06G16330-cb003 (as listed by the source): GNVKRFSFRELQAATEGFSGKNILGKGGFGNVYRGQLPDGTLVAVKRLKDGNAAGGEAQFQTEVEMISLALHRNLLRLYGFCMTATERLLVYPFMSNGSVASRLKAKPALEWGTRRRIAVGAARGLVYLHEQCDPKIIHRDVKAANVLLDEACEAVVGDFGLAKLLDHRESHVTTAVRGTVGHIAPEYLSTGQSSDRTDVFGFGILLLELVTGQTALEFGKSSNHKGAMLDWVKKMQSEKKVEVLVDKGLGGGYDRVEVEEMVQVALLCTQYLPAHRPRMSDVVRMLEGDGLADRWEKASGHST
In short: as §1

[8] = system: T1, LOC_OS06G22820-cb001
T1 sequence (whole entry): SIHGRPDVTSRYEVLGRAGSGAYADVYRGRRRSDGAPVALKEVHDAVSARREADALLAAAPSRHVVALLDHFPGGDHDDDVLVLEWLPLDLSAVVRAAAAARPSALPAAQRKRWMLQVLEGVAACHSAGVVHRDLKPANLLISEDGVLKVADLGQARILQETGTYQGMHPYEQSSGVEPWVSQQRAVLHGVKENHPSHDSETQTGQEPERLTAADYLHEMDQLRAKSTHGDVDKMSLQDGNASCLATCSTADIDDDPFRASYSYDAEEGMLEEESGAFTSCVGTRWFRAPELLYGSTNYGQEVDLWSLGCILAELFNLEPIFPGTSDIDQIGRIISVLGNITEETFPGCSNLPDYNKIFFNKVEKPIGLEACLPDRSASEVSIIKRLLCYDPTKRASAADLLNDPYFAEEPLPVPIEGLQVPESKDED
In short: as §1

[9] = system: LOC_OS07G06570-cb004
In short: as §1

[10] = system: LOC_OS07G07230-cb001
In short: as §1
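Further: purified Escherichia coli-expressed rice kinase domain construct.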

Row | SMILES | thermal shift delta Tm [1] [°C] | thermal shift delta Tm [2] [°C] | thermal shift delta Tm [3] [°C] | thermal shift delta Tm [4] [°C] | thermal shift delta Tm [5] [°C] | thermal shift delta Tm [6] [°C] | thermal shift delta Tm [7] [°C] | thermal shift delta Tm [8] [°C] | thermal shift delta Tm [9] [°C] | thermal shift delta Tm [10] [°C]
1 | CN1CCN(c2cccc(Nc3nc4c(-c5ccc(S(C)(=O)=O)cc5)cccn4n3)c2)CC1 | 0.63 | 5.82 | 6.48 | 0.11 | 0.63 | 0.2 | 4.09 | 0.43 | 0.46 | -0.02
2 | Cc1ccc(C(=O)Nc2cccc(C(F)(F)F)c2)cc1Nc1nc(-c2cccnc2)nc2c1cnn2C | 0.31 | 0.03 | -1.61 | 0.44 | 0.9 | 1.18 | 1.09 | 0.98 | 1.07 | 0.06
3 | N#Cc1ccc(-c2c(-c3ncn[nH]3)sc(N3CCOCC3)c2C#N)c(F)c1 | 0.27 | -0.29 | -1.35 | 0.33 | 0.65 | 0.57 | -0.08 | 0.61 | 1.08 | 0.24
4 | Cn1cc(-c2cnn3c(N)c(Br)c([C@@H]4CCCNC4)nc23)cn1 | 0.1 | 6.22 | 4.78 | 0.02 | 0.27 | 0.29 | 7.12 | 0.34 | 0.75 | 0.55
5 | CNC(=O)c1cc(COc2nnc(Nc3ccc(Cl)cc3)c3ccoc23)ccn1 [Telatinib] | 0.3 | 0.35 | -3.58 | 0.37 | 0.56 | 0.21 | -0.23 | 0.39 | 0.17 | 0.1
6 | Cc1ccc2nc(NCCN)c3ncc(C)n3c2c1 | -0.03 | 0.79 | -0.92 | 0.44 | 0.61 | 0.49 | 0.49 | 0.81 | 1.79 | 0.68
7 | N#Cc1c(NC(=O)c2cccc3ccccc23)sc2c1CCCC2 [JNK Inhibitor IX] | 0.22 | 0.04 | -1.1 | 0.77 | 0.43 | 0.27 | -0.09 | 0.6 | 0.83 | 0.4
8 | CCNC(=O)Nc1ccc(-c2nc3c(c(N4CCOC[C@@H]4C)n2)CCN(C2COC2)C3)cc1 | 0.05 | 0.56 | -1.52 | 0 | 0.54 | 0.3 | 0.18 | 0.27 | 1.06 | 0.66
9 | CN1CCC(Nc2nc(Nc3ccc(Oc4ccccc4)cc3)c3c(=O)[nH]cc(Br)c3n2)CC1 | 1.8 | 7.31 | 9.77 | 1.25 | 1.19 | 1.11 | 2.6 | 0.71 | -0.18 | -0.18
10 | NC(=O)c1ncn([C@@H]2O[C@H](CO)[C@@H](O)[C@H]2O)c1N [AICAR (Acadesine)] | 0.05 | 0.57 | -1.12 | -0.02 | 0.45 | 0.5 | 0.02 | 0.92 | 1.07 | -0.25
11 | COc1cc2c(N3CCN(C(=O)Nc4ccc(OC(C)C)cc4)CC3)ncnc2cc1OCCCN1CCCCC1 [Tandutinib (MLN518)] | 2.05 | 1.44 | 0.72 | 0.2 | 0.16 | 0.41 | -1.38 | 0.3 | 1.1 | 0.38
12 | O=C1c2ccc(Nc3ccc(F)cc3F)cc2CCc2ccc(OC[C@H](O)CO)cc21 [Skepinone-L] | -0.62 | 1.02 | -0.73 | 0.27 | 0.6 | 0.4 | -0.23 | 0.53 | 0.41 | -0.05
13 | c1nc2c(NC3CCCCC3)nc(Nc3ccc(N4CCOCC4)cc3)nc2[nH]1 [Reversine] | 3.78 | 12 | 11.7 | 0.53 | 4.07 | 1.11 | 8.57 | 0.3 | 1.48 | 1.02
14 | O=C(Nc1ccc(OC(F)(F)F)cc1)c1sccc1NCc1ccnc2ccccc12 | 0.49 | 2.25 | -0.83 | 0.05 | 0.65 | 0.67 | 0.61 | 0.92 | 0.2 | -0.46
15 | C#Cc1cccc(Nc2ncnc3cc(OC)c(OCCCCCCC(=O)NO)cc23)c1 | 0.04 | 7.33 | -6.18 | 0.35 | 0.58 | 0.66 | 1.72 | 0.49 | 0.91 | -0.06
16 | Cc1c(C(=O)N2CCOc3ccc(-c4ccc(N)nc4)cc3C2)ccc(S(C)(=O)=O)c1F | 0.14 | 0.91 | -4.24 | 0.33 | 0.36 | 0.13 | 1.82 | 0.73 | 0.94 | 0.23
17 | COc1cc2c(cc1OC)[C@@H]1C(=O)c3ccc4c(c3O[C@@H]1CO2)C=CC(C)(C)O4 [Deguelin] | 0.18 | -0.44 | -0.75 | -0.03 | -0.19 | 0.47 | -0.59 | 0.97 | 0.49 | -0.57
18 | N#CC(=C(/N)Sc1ccccc1N)/C(C#N)=C(\N)Sc1ccccc1N | -0.53 | -1.4 | -1.67 | 1.16 | 0.39 | 0.33 | 1.2 | 1.19 | -0.22 | 0.58
